Test results: the supplement of paper PMC6555819

How the values were obtained:
Assay in all cases: PBM binding z-score (relative to random genomic background probes); higher = stronger binding; sequences stand for … in GC…GCGATTGACAGCGTAGAATGAAGG
[1] = tested on: RARb homodimer (NR concentration 270 nM)
How it was run: (§1)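 Binding z-scores take random background probes as their reference. They come from custom Agilent 4×180K protein-binding microarrays incubated 1 h with ligand-free nuclear receptor dimers, with antibodies against each partner (one per run) detecting binding. Scanned fluorescence was regression-normalized.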

[2] = tested on: RARg:RXRa (NR concentration 270 nM, RXRa partner concentration 90 nM)
How it was run: as §1

[3] = tested on: RARg homodimer (NR concentration 270 nM)
How it was run: as §1

[4] = tested on: RXRa DBDmut IVT, anti-RXR (DBD mutation: RXRa K156A/R161A, NR concentration 90 nM)
How it was run: as §1

[5] = tested on: RXRa homodimer (NR concentration 180 nM)
How it was run: as §1

[6] = tested on: THRa:RXRa (NR concentration 90 nM, RXRa partner concentration 90 nM)
How it was run: as §1

[7] = tested on: THRa homodimer (NR concentration 90 nM)
How it was run: as §1

[8] = tested on: VDR homodimer (NR concentration 270 nM)
How it was run: as §1

| Sequence | PBM binding z-score [1] | PBM binding z-score [2] | PBM binding z-score [3] | PBM binding z-score [4] | PBM binding z-score [5] | PBM binding z-score [6] | PBM binding z-score [7] | PBM binding z-score [8] |
| --- | --- | --- | --- | --- | --- | --- | --- | --- |
| ATCTCTAGGTAACAAGTTCAGTGATAGAGAGGAC | 1.92 | 1.05 | 1.57 | 1.06 | 0.757 | 1.38 | 0.931 | 2.93 |
| CGAAGTAGGTCAAGGACAGTGAATCTCCGCACGC | 3.17 | 3.94 | 4.66 | 1.45 | 2.92 | 3.07 | 1.51 | 0.462 |
| ACTAGCAGGCCAAGTTTGGGTCGCTCAAACAAAG | 0.422 | 0.182 | -0.0192 | -0.368 | -0.399 | 0.704 | -0.599 | -0.503 |
| CCTATTAGATGACCATAAGGGCAACCGAAGCTCG | 1.98 | 1.02 | 1.2 | 0.541 | 0.88 | 1.69 | 1.19 | 0.819 |
| AAAATGAGGTTATTAAGATCAGGGAATTGCGGTC | 0.725 | 1.16 | 0.933 | 2.27 | 1.78 | 2.28 | 0.636 | 1.19 |
| ATCGAAGGGTCGACGAGGTGAGTATACACCGTTT | 1.42 | 2.38 | 2.29 | 0.234 | 2.33 | 2.86 | 0.22 | 0.636 |
| AATACAGGGTCATCGTCGGCCAGAGTACGCACAG | 3.96 | 5.6 | 5.02 | 3.4 | 6.37 | 4.1 | 1.64 | 3.57 |
| AGAACGAGGGCACGCTGAGCTGATAGCAGAGTAG | 0.904 | 1.83 | 2.12 | 1.48 | 1.2 | 1.39 | -0.398 | 0.48 |
| ATCTCTAGGTAAAGATAGTTCACTGAATGCAAAT | 1.54 | 1.1 | 1.18 | 0.234 | 0.828 | 1.31 | 0.149 | 1.13 |
| ACTAATAGTTGAGACGAGGGCAACCGATAGGTTG | 1.37 | 0.936 | 1.15 | 0.345 | 0.834 | 3.43 | 0.12 | 0.709 |
| CTCGAAGGGTCGTGCTCAGGTGAGTATACCAAAC | 1.59 | 3.39 | 2.01 | 1.01 | 2.52 | 3.65 | 0.851 | 0.628 |
| TCTGCTAGGTCAATGATGGTCAGCTAATCTGCTA | 2.75 | 3.45 | 4.62 | 1.11 | 1.89 | 2.59 | 0.321 | -0.294 |
| TCTTGTAAATCAATAGAGGTTAAGAAAGTGCGCT | 1.42 | 0.907 | 0.577 | 1.23 | 1.46 | 1.56 | 0.0458 | 0.639 |
| TCATATAGGTAATACAGGTGAAGGTCGGCATCTA | 2 | 1.13 | 0.974 | 1.69 | 1.46 | 1.31 | 0.829 | 0.817 |
| GGAACCAGGGCAAGTTGATAGCAGAGTTTGATGG | 1.71 | 1.17 | 1.52 | 1.85 | 0.254 | 1 | 1.21 | 0.898 |
| ATCTCTAGGTAAGAAGTTCAGTGAAAGAGAGGAC | 1.85 | 1.25 | 1.48 | 0.26 | 0.531 | 0.982 | 0.234 | 1.52 |
| CGAACTAGGTCAGAACAGGACAGAGAAGGATGAT | 1.89 | 2.45 | 3.27 | 0.331 | 1.2 | 3.39 | 0.271 | 0.244 |
| CCTTACGGGTCACTCCAGGCTATAGCATCGGAGT | 2.51 | 4.03 | 4.09 | 0.95 | 4.01 | 4.23 | -0.482 | 0.841 |
| TCTAGTTGGGCACGGAGGTCACACACGACGGGTA | 4.1 | 4.07 | 3.83 | 0.548 | 4.43 | 3.34 | 1.83 | 2.63 |
| GCTGCTGGGTCAGGTTGGTCAGCTAACGGGTACG | 2.57 | 1.94 | 2.78 | -0.0156 | 0.839 | 1.21 | 0.312 | 0.573 |
| GCATATAGGTAATACAAGGTGAAGGTCCGATTGT | 1.04 | 0.61 | 0.653 | 0.103 | 0.694 | 4.08 | 1.09 | -0.214 |
| TATACAGGGTCAAAGGCTAGAGTACGAATGTCGA | 3.57 | 5.5 | 5.45 | 2.73 | 6.82 | 3.44 | 1.01 | 3.25 |
| ATCGAAAGGTCGTGAGTTGAGTATACAGAAAGGC | 2.4 | 4.08 | 3.7 | 1.49 | 4.88 | 2.32 | 0.26 | 1.49 |
| CCGACGGGGGCATAAGGTTACCATAAGCCAGCCC | 2.78 | 4.76 | 3.14 | 2.15 | 3.62 | 3.58 | 1.76 | 2.1 |
| TCTGCTAGGTCAGTTGGTCAGGTAACGAGCTGCC | 2.67 | 2.55 | 3.52 | 0.427 | 0.908 | 1.95 | 0.951 | -0.545 |
| ACTAGCAGGCCAAGGGTTACTCAAGATTAGTCCG | 0.787 | 0.885 | 0.852 | -0.129 | 1.08 | 0.78 | -0.538 | -0.236 |
| TTACCCAGGTGAGCTGAGGTCGTTGATCCAACTC | 1.17 | 0.816 | 0.509 | -0.172 | 1.19 | 4.32 | 1.8 | 2.27 |
| AGAACGAGGGCAATGAGTGGATAGCACGGGTGGC | 0.709 | 0.805 | 1.49 | 1.05 | 0.694 | 0.576 | -0.226 | 0.818 |
